# Screens from PubChem BioAssay.
# This is a sample that favours compounds with a hit; in the whole collection about 1.3% have one here.
# TrxR1 substrate: is turned over as a substrate by rat TrxR1. Potency, µM (titrated, usually from 114 µM), for inactives: at the top dose activity change, negative = substrate turnover. AID 588456. purified TrxR1 substrate turnover, NADPH consumption readout. O89049. 390,000 tested, 0.01% active; further: potency means the concentration at half of the fitted maximal effect; nearly all actives have a fitted effect of over 50% in size
#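 Rat TrxR1, dispensed at 90 nM, was prereduced with 400 uM NADPH (final) for 5 min at ~22 deg C, then incubated with compound 15 min before 400 uM selenite. A first-read NADPH fluorescence drop versus no-compound background flagged substrates.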
# Giardia kill: kills Giardia lamblia; Giardia lamblia trophozoite viability; activity change, % at 7.66 µM, hits read low; 340,000 tested, 0.15% active; AID 540267; in the data active means activity change below about -80%; inconclusive means between about -30% and that limit;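 further: parasites exposed to compound for two days anaerobically before the ATP read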
#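 Luminescent ATP signal served as the viability read-out, measured 15-30 min after adding ATP detection reagent to trophozoites that had been incubated with compounds for 48 hrs at 37 deg C anaerobically at 100 cells/well.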
# GALK inh: blocks human galactokinase activity; Potency, µM (series often up to 57.5 µM), for the others: at the top dose activity change, negative = inhibition, usual class: inhibitors; AID 1868; 270,000 tested, 0.007% active; Purified GALK, Kinase-Glo residual ATP luminescence; P51570; further: potency means the concentration at half of the fitted maximal effect
# Target sequence (P51570 whole entry, looked up): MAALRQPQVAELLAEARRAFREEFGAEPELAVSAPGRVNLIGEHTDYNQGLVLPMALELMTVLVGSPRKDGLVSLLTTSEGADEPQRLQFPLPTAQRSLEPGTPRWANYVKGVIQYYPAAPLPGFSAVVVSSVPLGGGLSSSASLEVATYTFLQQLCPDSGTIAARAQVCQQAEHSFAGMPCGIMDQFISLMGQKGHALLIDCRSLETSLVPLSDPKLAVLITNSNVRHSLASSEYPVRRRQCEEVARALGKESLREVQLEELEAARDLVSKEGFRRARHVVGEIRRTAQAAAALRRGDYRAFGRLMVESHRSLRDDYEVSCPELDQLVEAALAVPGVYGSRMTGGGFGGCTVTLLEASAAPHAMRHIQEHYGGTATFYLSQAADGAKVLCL
#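 Galactose (100 uM) and ATP (35 uM) were turned over by 5 nM GALK for 1 h at RT. Kinase-Glo Plus then converted the remaining ATP into a luminescent signal.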
# GCN5L2 inh: GCN5L2 (KAT2A) acetyltransferase inhibition; GCN5L2 HAT assay, ThioGlo1 CoA-SH fluorescence; 390,000 tested, 0.21% active; Potency, µM (highest dose often 58.9 µM), inactives show at the highest dose activity change, negative = inhibition, most hits filed as inhibitors; Q92830; further: potency means the concentration at half of the fitted maximal effect
#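 Free CoA generated was detected with ThioGlo1 (50uM) fluorescence at Ex340nm/Em540nm, read immediately and after 20 min at room temperature. Enzyme, 20 nM in HEPES pH 7.5 buffer, saw compounds 15 min before adding 75uM H3(1-25) peptide and 70uM acetyl-CoA.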
# rTrxR1 inhibitor: rat TrxR1 inhibition; O89049; recombinant rTrxR1, NADPH fluorescence consumption, selenite substrate; Potency, µM (titrated, usually from 114 µM), for inactives: at the highest dose activity change, negative = inhibition, usual class: inhibitors; 390,000 tested, 1% active; AID 588453; further: potency means the concentration at half of the fitted maximal effect; nearly all actives have a fitted effect of over 65% in size
#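 Rat TrxR1 (90 nM in the dispensed reagent) was pre-reduced with 400 uM NADPH for 5 min at room temperature, then incubated with compound for 15 min. After 400 uM selenite was added, NADPH fluorescence (Ex 340/Em 450 nm) was followed for 8 min.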
# Pin1 inh: human Pin1 inhibition. Pin1 FP peptide displacement, HiFluor488, 10 min. Potency, µM (series often up to 115 µM), inactives show at the top dose activity, negative = inhibition, hits mostly inhibitors. 390,000 tested, 0.009% active. AID 504891; active means well fitted inhibition curve with a large enough effect in the polarisation, with a control signal flat, not every such curve was filed as active; inconclusive means small, poorly fitted or top-dose-only effect, or effect the other way, or a change in a side signal; inactive means no such curve, though single readings can be large or run the other way; the % refers to the polarisation; further: potency means the concentration at half of the fitted maximal effect
# Target sequence (Q13526 whole entry, looked up): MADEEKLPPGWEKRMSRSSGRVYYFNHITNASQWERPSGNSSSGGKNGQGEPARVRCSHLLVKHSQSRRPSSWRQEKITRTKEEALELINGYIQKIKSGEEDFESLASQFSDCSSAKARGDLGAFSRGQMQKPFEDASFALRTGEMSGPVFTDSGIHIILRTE
# * = called active by the depositor; ? = inconclusive; . = no result shown; ! = not active in a repeat; [ ] = dose if it differs, or a comment. Unless noted, the call rests on the fitted dose curve; in most records, active means well fitted curve in the direction sought with a large enough effect; inconclusive means small, poorly fitted or top-dose-only effect, or another doubt; inactive means no such curve, though single readings can be large; an effect the other way counts as inactive or inconclusive. On the % scale 0 is the no-effect control and ±100 the full control effect.
SMILES,TrxR1 substrate,Giardia kill,GALK inh,GCN5L2 inh,rTrxR1 inhibitor,Pin1 inh
C#CCSc1nc2ccccc2c(=O)n1CC=C,-0.3%,-18.4,.,.,7.1%,0.7%
CCOc1ccc(OCCCCN2CCCC2)cc1,-5.9%,17.1,0.4%,-9.4%,2.6%,7.1%
CC(=O)NC(Cc1ccc(Cl)cc1)C(=O)NCC(N)C(=O)c1ccccc1 (stereo not given),-5.2%,.,.,.,-1.1%,.
CN(C)S(=O)(=O)c1cccc(NC(=O)COC(=O)c2ccc([N+](=O)[O-])o2)c1,-6.8%,9.2,-2.9%,-1.0%,25.1µM*,2.8%
Cc1cccc(C(=O)OCC(=O)c2ccc(CC(=O)N3CCOCC3)s2)c1C,1.8%,-3.3,.,-16.9%,-2.3%,3.0%
CCSc1ncc(Cl)c(C(=O)Nc2sc3c(c2C(=O)NCCCOC)CCCC3)n1,12.6%[0.457 µM],-13.4,.,-1.3%,19.2%,?
Cc1ccccc1N(C)C1=N[S+](=O)([O-])c2ccccc21,.,.,.,.,.,-9.8%
CCC(CC)C(=O)Nc1ccc(-c2cn3cccnc3n2)cc1,764.6%,16.1,0.2%,?,79.4µM*,-3.0%
Cc1ccc(NC(=S)NC(=O)C2CCC2)cc1C,3.0%,22.8,-2.6%,-29.3%,50.1µM*,-14.1%
O=C(CCNc1ccc(Br)cc1)c1cccc([N+](=O)[O-])c1,-4.6%,9.1,-0.7%,-5.8%,15.8µM*,-2.5%
CNc1ccc(Br)cc(C(=O)/C=C/c2cc(OC)ccc2OC)c1=O,5.8%,4.9,-3.1%,?,35.5µM*,?
CN1CCN(C(=O)Nc2ccccc2)CC1,16.4%[57.1 µM],20.5,-3.2%,-4.2%,36.5%[57.1 µM],-2.2%
Cc1ccc(CS(=O)Cc2ccc(C(=O)NC3CCCC(C)C3C)o2)cc1 (stereo not given),8.1%,13.4,0.2%,-2.5%,44.7µM*,-0.2%
O=C1C(Cl)=C(Nc2ccc3cn[nH]c3c2)C(=O)c2ccccc21,?,-0.9,4.0%,-3.2%,?,7.0%
COc1cc(C2C(C(=O)Nc3ccccc3)=C(C)Nc3nnnn32)cc(OC)c1OC (stereo not given),-4.2%,.,.,-0.4%,-10.2%,15.4%
Cc1ccc(-c2nc3cccc(C)n3c2Nc2ccc(F)cc2)o1,108.3%,-10.7,.,.,-16.1%,-1.1%
O=C(Nc1ncc([N+](=O)[O-])s1)c1cccc([N+](=O)[O-])c1,-5.3%[57.1 µM],-92.8*,0.5%,-18.6%,38.6%[0.0914 µM],8.2%
CC(=O)N1CCN(c2ccc(NC(=O)c3ccc([N+](=O)[O-])o3)cc2Cl)CC1,-2.8%,-80.6*,5.0%,-8.6%,-11.0%,-0.7%
COCCCn1c(SCC(=O)Nc2ccc3c(c2)OCCO3)nnc1-c1ccoc1C,0.4%,9.5,3.9%,1.1%,-9.5%,-6.1%
Cc1ccc(C(c2cc(Cl)c3cccnc3c2O)N2CCN(C)CC2)cc1 (stereo not given),6.3%,-24.6,15.1%,31.6µM*,4.47µM*,-1.6%
CCn1cc(/C=C(\NC(=O)c2ccccc2Cl)C(=O)N2CCN(C)CC2)c2ccccc21,-6.6%,-5.2,.,3.16µM*,-4.0%,11.5%
O=S(=O)(CC(CN1CCCC1)N1CCCC1)c1ccc2ccccc2c1 (stereo not given),7.0%,-3.7,-3.7%,0.1%,8.91µM*,17.1%
CCCC1Cc2c(sc3ncnc(N)c23)CO1 (stereo not given),39.3%,5.1,-0.2%,-9.1%,50.1µM*,2.1%
Cc1cc(N2CCCC2)nc2ccc(NC(=S)NC(C)C)cc12,33.4%,-2.9,2.2%,-3.4%,7.94µM*,-9.8%
COc1ccc(N2CSC3=C(C#N)C(c4cc(OC)c(OC)cc4OC)CC(=O)N3C2)c(OC)c1 (stereo not given),4.7%[57.1 µM],12.0,2.3%,-22.0%,?,50.3%
SMILES,TrxR1 substrate,Giardia kill,GALK inh,GCN5L2 inh,rTrxR1 inhibitor,Pin1 inh
O=S(=O)(c1ccc(C(F)(F)F)cc1)N1CCN(S(=O)(=O)c2ccc3c(c2)OCCO3)CC1,.,.,.,.,.,-4.3%
COc1ccc(-n2c(C)c(C)c3c(N)ncnc32)cc1,1.7%,1.4,16.7%,-3.4%,16.2%,-7.1%
CN(CC(=O)Nc1ccc(F)cc1)C(=O)COC(=O)/C=C/c1ccccc1[N+](=O)[O-],-1.3%,1.7,.,-4.1%,28.8%,0.1%
O=C(CCS(=O)(=O)c1ccc(Br)s1)NCc1ccccc1,-2.7%[57.1 µM],5.1,-1.3%,-4.3%,-11.1%[57.1 µM],6.7%
C/C=C(\C)C(=O)NCCN1C2=NC[C@@H](Cc3ccccc3)N2C[C@@H]1Cc1ccc(OC)cc1,2.5%,-11.8,.,.,8.4%,-0.3%
Cc1ccc(N2CC(NC(=O)c3cccc(Cl)c3)CC2=O)cc1C (stereo not given),2.5%[57.1 µM],.,.,3.8%,12.4%[57.1 µM],1.8%
NCCCS(=O)(=O)O,10.9%[57.1 µM],-12.3,.,-2.9%,10.6µM*!,-6.9%
CCCCn1c(SCC(=O)c2ccc3c(c2)OCCO3)nnc1-c1ccco1,-3.7%,-13.3,1.3%,-2.9%,7.08µM*,?
COc1ccc(OC)c(NC(=O)CCN2CCN(c3ccccc3F)CC2)c1,-2.3%,-9.4,-1.6%,-2.6%[0.501 µM],-6.8%,1.1%
CCN1CCN(C(c2ccc(SC)cc2)c2c(O)cc(C)n(CCOC)c2=O)CC1 (stereo not given),4.0%[57.1 µM],.,.,0.8%,25.1µM*,3.6%
O=C(/C=C/c1ccccc1)C1C(=O)c2ccccc2C1=O,-14.0%,?,-3.2%,-1.6%,-13.4%,-0.3%
CCC(C(=O)NC1C(=O)N2C(C(=O)O)=C(CSc3nnc(C)s3)CSC12)c1ccccc1 (stereo not given),-2.2%,3.4,.,-4.2%,?,?
CCOC(=O)COc1c(Cl)cc(/C=C2\N=C(C)OC2=O)cc1OC,7.7%[57.1 µM],29.4,.,.,14.1µM*,2.5%
COc1ccc(C2=NN(C(C#N)c3ccc(OC)c(OC)c3)C(c3ccccc3)C2)cc1 (stereo not given),-6.7%,10.3,-3.6%,-12.9%,?,27.5%
CC(=O)OC1(C(C)=O)CCC2C3CC(C(F)(F)F)C4=CC(=O)CCC4(C)C3CCC21C (stereo not given),0.4%,-11.1,.,.,15.8µM*,-0.6%
C=C1CC(Cn2cc(Br)c(=O)[nH]c2=O)(c2ccc(-c3ccccc3)cc2)OC1=O (stereo not given),-1.1%,-2.3,.,.,7.08µM*,18.5%
Cc1ccc(N(C)S(=O)(=O)c2ccc3c(c2)CCC(=O)N3)cc1C,.,.,.,.,.,-9.4%
